Assay results reported in PubChem BioAssay AID1159580 (chemical genetic matrix, 2015).
“And” between values parts separate entries of the source, which are not always exact repeats. Identical values can stand only once. Among all 5,500 compounds or so, about 2,000 (36%) were called active. Inconclusive results (about 18%) are left out. Cut-off read from the data, not from the text of the source: active = normalized growth mostly below about 0.91 (no sharp cut-off); inconclusive = no clear call, values can overlap the other calls; inactive = mostly above about 0.92. The list shows a part of the results.

Assay: chemical genetic growth profiling, strain panel (AID 1159580);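 note: tested at 20 µM; growth read once vehicle control cultures reached saturation at 30 °C; 1 = growth at the plate median or of vehicle wells; lower values mean less growth of the strain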
Settings: S. cerevisiae deletion strains, growth OD

Measured: normalized growth

COc1ccc(C[C@H](N)C(=O)N[C@@H]2[C@@H](CO)OC(n3cnc4c(N(C)C)ncnc43)[C@@H]2O)cc1 (stereo partly specified)
inactive: locus YAL013W, strain DEP1, stronger effect = lower value 1.01 | locus YAL021C, strain ccr4, stronger effect = lower value 0.977 | locus YAL026C, strain drs2, stronger effect = lower value 0.996 | locus YAL030W, strain snc1, stronger effect = lower value 0.996 | locus YBL061C, strain skt5, stronger effect = lower value 0.996 | locus YBR009C, strain hhf1, stronger effect = lower value 0.988 | locus YBR021W, strain FUR4, stronger effect = lower value 1 | locus YBR023C, strain chs3, stronger effect = lower value 0.986 | locus YBR171W, strain sec66, stronger effect = lower value 0.976 | locus YBR229C, strain ROT2, stronger effect = lower value 1.01 | locus YBR231C, strain swc5, stronger effect = lower value 0.994 | locus YBR279W, strain paf1, stronger effect = lower value 0.992 | locus YCL011C, strain gbp2, stronger effect = lower value 1 | locus YCL016C, strain dcc1, stronger effect = lower value 1.01 | locus YCL029C, strain bik1, stronger effect = lower value 1.02 | locus YCL069W, strain vba3, stronger effect = lower value 0.992 | locus YCR088W, strain abp1, stronger effect = lower value 0.992 | locus YDL005C, strain med2, stronger effect = lower value 0.995 | locus YDL035C, strain GPR1, stronger effect = lower value 1 | locus YDL040C, strain nat1, stronger effect = lower value 1.01 | locus YDL074C, strain BRE1, stronger effect = lower value 0.988 | locus YDL101C, strain DUN1, stronger effect = lower value 1.01 | locus YDL134C, strain PPH21, stronger effect = lower value 1 | locus YDL185W, strain tfp1, stronger effect = lower value 1.02 | locus YDL192W, strain arf1, stronger effect = lower value 1.02 | locus YDR001C, strain nth1, stronger effect = lower value 0.982 | locus YDR069C, strain doa4, stronger effect = lower value 0.981 | locus YDR101C, strain arx1, stronger effect = lower value 1.02 | locus YDR137W, strain rgp1, stronger effect = lower value 1.01 | locus YDR150W, strain NUM1, stronger effect = lower value 1 | locus YDR159W, strain sac3, stronger effect = lower value 0.981 | locus YDR162C, strain NBP2, stronger effect = lower value 1.02 | locus YDR195W, strain ref2 0.969 | locus YDR297W, strain sur2, stronger effect = lower value 0.996 | locus YDR318W, strain mcm21, stronger effect = lower value 1.02 | locus YDR334W, strain swr1, stronger effect = lower value 0.977 | locus YDR335W, strain msn5, stronger effect = lower value 0.985 | locus YDR388W, stronger effect = lower value 1.02 | locus YDR392W, strain spt3, stronger effect = lower value 1.01 | locus YDR502C, strain sam2, stronger effect = lower value 1 | locus YEL003W, strain gim4, stronger effect = lower value 0.999 | locus YEL037C, strain rad23, stronger effect = lower value 1 | locus YEL061C, strain CIN8 (second series), stronger effect = lower value 0.99 | locus YEL061C, strain CIN8, stronger effect = lower value 1 | locus YER015W, strain faa2, stronger effect = lower value 0.991 | locus YER016W, strain bim1, stronger effect = lower value 1.01 | locus YER110C, stronger effect = lower value 1.02 | locus YER111C, strain swi4, stronger effect = lower value 0.977 | locus YER155C, strain BEM2 (second series), stronger effect = lower value 1.03 | locus YER155C, strain BEM2, stronger effect = lower value 1 | locus YER167W, strain BCK2, stronger effect = lower value 1.02 | locus YFR010W, strain ubp6, stronger effect = lower value 0.995 | locus YGL078C, strain dbp3, stronger effect = lower value 1.02 | locus YGL086W, strain mad1, stronger effect = lower value 1.02 | locus YGL167C, strain pmr1, stronger effect = lower value 1.01 | locus YGL173C, strain kem1, stronger effect = lower value 0.988 | locus YGL227W, strain vid30, stronger effect = lower value 0.992 | locus YGL240W, strain doc1, stronger effect = lower value 0.987 | locus YGL248W, strain PDE1, stronger effect = lower value 1.01 | locus YGL253W, strain hxk2, stronger effect = lower value 0.981 | locus YGR078C, strain PAC10, stronger effect = lower value 0.99 | locus YGR135W, strain pre9, stronger effect = lower value 1 | locus YGR229C, strain SMI1, stronger effect = lower value 0.996 | locus YGR252W, strain gcn5, stronger effect = lower value 1.06 | locus YHR013C, strain ard1, stronger effect = lower value 0.983 | locus YHR027C, strain rpn1, stronger effect = lower value 0.991 | locus YHR030C, strain SLT2, stronger effect = lower value 1.01 | locus YHR079C, strain IRE1 (second series), stronger effect = lower value 1.02 | locus YHR079C, strain IRE1, stronger effect = lower value 0.98 | locus YHR094C, strain hxt1, stronger effect = lower value 1.02 | locus YHR129C, strain ARP1, stronger effect = lower value 1.01 | locus YHR142W, strain chs7, stronger effect = lower value 1 | locus YHR200W, strain rpn10, stronger effect = lower value 1.03 | locus YIL066C, strain RNR3, stronger effect = lower value 1.02 | locus YIL073C, strain SPO22, stronger effect = lower value 1.06 | locus YIL125W, strain kgd1, stronger effect = lower value 1.01 | locus YIR030C, strain dcg1, stronger effect = lower value 1.02 | locus YJL092W, strain hpr5, stronger effect = lower value 0.988 | locus YJL095W, strain BCK1 (second series), stronger effect = lower value 1 | locus YJL095W, strain BCK1, stronger effect = lower value 0.997 and 0.996 | locus YJL115W, strain asf1, stronger effect = lower value 0.984 | locus YJL129C, strain trk1, stronger effect = lower value 0.987 | locus YJL134W, strain LCB3, stronger effect = lower value 1 | locus YJL154C, strain vps35, stronger effect = lower value 0.996 | locus YJL164C, strain tpk1, stronger effect = lower value 1.01 | locus YJL166W, strain qcr8, stronger effect = lower value 0.979 | locus YJL168C, strain set2, stronger effect = lower value 1.01 | locus YJL187C, strain SWE1 (second series), stronger effect = lower value 1.01 | locus YJL187C, strain SWE1, stronger effect = lower value 0.998 | locus YJR043C, strain POL32, stronger effect = lower value 0.995 | locus YJR066W, strain TOR1, stronger effect = lower value 0.937
